Measurements as given in PubChem BioAssay AID620 (Sanford-Burnham Center for Chemical Genomics, 2007).
The campaign covered roughly 87,000 compounds. About 360 (0.41%) were called active. The sample holds actives, similar compounds and a random draw of the others, so the mix is not that of the screen. A number with no mark means an inactive call. No stated cut-off is given here; in the data, active means cytotoxicity above about 50%; inactive means the rest.

Assay: HT1080 cell viability loss – fluorescence readout (AID 620);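 further: cells exposed to compound overnight then 4 h with Alamar Blue; 0% = vehicle DMSO and 100% = killing control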
Conditions: at 10 µM, hits give high values

Compound	cytotoxicity
COC(=O)c1ccc(C)c(NS(=O)(=O)c2ccc(OC)c(OC)c2)c1	4%
CCc1cn([C@H]2C[C@H](O)[C@@H](CO)O2)c(=O)[nH]c1=O	-0.3%
COc1ccc(CC(=O)NCc2nnc(SCC(=O)N3CCN(c4ccccc4)CC3)n2C)cc1	-7%
COc1ccc(-n2cnc3cc(NCc4cccs4)ccc32)cc1	1.1%
O=C(c1ccc(F)cc1)N1CCN(c2ncccn2)CC1	2%
C=CCn1c(SCc2c(C)noc2C)nc2ccccc2c1=O	60.3% (active)
CN(C)c1ccc(-c2nn3c(-c4ccc(Cl)cc4)nnc3s2)cc1	-10.2%
Oc1ccc(Nc2nc(-c3ccc(O)cc3)cs2)cc1	2.8%
Cc1c(C(=O)OC2CCCC2)[nH]c2c1C(=O)CC(c1ccco1)C2 (stereo not given)	64.9% (active)
Cc1cc(C(=O)NCCCN2CCOCC2)n(-c2ccccc2)n1	-1.5%
COc1ccc2nc(NC(=O)c3cccc(OCc4c(C)noc4C)c3)sc2c1	57.3% (active)
CCOC(=O)c1c(C)[nH]c(C(=O)COC(=O)CNC(=O)C2CCCCC2)c1C	0.3%
Cc1nnc(SCC(=O)c2cc(C)n(-c3ccc4c(c3)OCO4)c2C)s1	61.4% (active)
COCC(=O)Nc1c(C(=O)Nc2ccccc2OC)oc2ccccc12	-17.1%
CCOC(=O)CSc1nnc(Cn2c(=O)sc3ccccc32)n1C	1.9%
Cc1cc(C)n(-c2nnc(C)n2/N=C/c2cc(Br)ccc2OCc2ccccc2)n1	5.9%
Cc1c(C(=O)Nc2nnc(C(F)(F)F)s2)oc2ccccc12	82.5% (active)
O=C(COc1ccccc1)N1CCN(S(=O)(=O)c2ccc(Cl)cc2)CC1	17.2%
CCN1C(=O)/C(=C\N2CCCCCC2)SC1=S	-5.6%
CC(=O)Nc1ccc2c(c1)nc(CN1CCCC1)n2C	-8.7%

Compound	cytotoxicity
O=C(NCc1ccccc1)C1(c2ccccc2)CCN(S(=O)(=O)c2ccccc2)CC1	-1.9%
NC(=O)C(c1ccccc1)C1CCCCC1 (stereo not given)	5.9%
CCOc1ccc(OCc2ccc(C(=O)Nc3cccnc3)o2)cc1	-3.1%
COc1cc(CNc2ccccc2SC)cc(OC)c1OC	-30.4%
CC1=CC(C)(C)N(S(=O)(=O)c2ccc(C)cc2)c2ccc(C)cc21	64.1% (active)
COc1ccc(Nc2nc(N3CCCC3)c3ccccc3n2)cc1	19.5%
CC(C)Cc1cc(C(=O)Nc2cc(Cl)ccc2Cl)no1	1.8%
Cc1ccc(C2CC(=O)Nc3cc4c(cc32)OCO4)o1 (stereo not given)	40%
CC12CCC(C(=O)N3CCN(Cc4ccccc4)CC3)(OC1=O)C2(C)C (stereo not given)	0.4%
FC(F)(F)c1cc(-c2ccco2)nc(-n2cnc3ccccc32)n1	-14.2%
CC(C)(C)c1ccc(C(O)CCCN2CCC(C(O)(c3ccccc3)c3ccccc3)CC2)cc1 (stereo not given)	93.4% (active)
O=C(CSc1nnc(-c2ccccn2)n1Cc1ccccc1)Nc1ccc2c(c1)OCO2	3.3%
CS(=O)(=O)N1CCN(c2ccccc2NC(=O)c2ccc(-c3ccc(Cl)cc3Cl)o2)CC1	6%
O=C(CN1C(=O)NC(Cc2ccccc2)C1=O)Nc1ccccc1 (stereo not given)	-3.1%
CC1CCC(C(C)C)C(OCC(O)CN2CCOCC2)C1 (stereo not given)	2.7%
Cc1ccc(C)c(N2CCN(C(=O)c3ccc(CS(=O)(=O)c4ccccc4C)o3)CC2)c1	34%
COc1ccc(NC(=O)CCN2CCN(S(=O)(=O)c3ccc(Cl)cc3)CC2)cc1	-5.2%
COc1ccc(C(CC(=O)O)NC(=O)COc2ccc(C)cc2)cc1OC (stereo not given)	4.5%
Cc1ccc(S(=O)(=O)O/N=C2\CCCc3ccccc32)cc1	9.9%
COc1ccc(Cl)cc1NS(=O)(=O)c1ccc(OC)c(OC)c1	-2.2%

Compound	cytotoxicity
COc1ccc2nc(-c3ccccc3)[nH]c2c1	28.2%
O=C(NC1CCCCCC1)c1cc2n(n1)C(C(F)(F)F)CC(c1ccco1)N2 (stereo not given)	-4.1%
CCCCCn1c(=O)[nH]c2cc(C(=O)NCCCN3CCCCC3)ccc2c1=O	-6%
CCc1cc2c(=O)n(Cc3ccco3)c(SCC(=O)N3CCCc4ccccc43)nc2s1	-1.5%
Cc1ccccc1NS(=O)(=O)c1ccc(NC(=O)c2ccco2)cc1	2.4%
COc1cc(CNc2ccc3c(c2)CCC3)cc(OC)c1O	-2.4%
COc1ccc2[nH]cc(C(=O)N3CCCCC3)c(=O)c2c1	-0.4%
COc1cc(C2C(C#N)=C(C)NC3=C2C(=O)c2ccccc23)cc(OC)c1OC (stereo not given)	68.6% (active)
Oc1ccc(Nc2nc(-c3ccc4ccccc4c3)cs2)cc1	53.6% (active)
CCCCCCN(C(=O)CCCCCN1C(=O)NC(c2ccc([N+](=O)[O-])cc2)C(C(=O)OCc2ccccc2)=C1C)C(C(=O)NCCCC)c1ccc(OCC(=O)OC)c(C(=O)OC)c1 (stereo not given)	-7.3%
O=C(CSc1nnc(-c2cccs2)o1)c1cccs1	25.4%
COc1cc(-c2noc(CCCC(=O)NCc3ccccc3)n2)cc(OC)c1OC	6.8%
Cn1c(SCC(=O)NC2CCCC2)nnc1-c1ccc(S(=O)(=O)N2CCOCC2)cc1	4.3%
CN1C(=O)c2ccc(S(=O)(=O)c3ccc(C(=O)O)cc3)cc2C1=O	3.3%
O=C(Nc1ccc(N2CCOCC2)c(Cl)c1)c1c(F)c(F)c(F)c(F)c1F	8.9%
Cc1cccc(OCCn2c(NC(=O)c3ccco3)nc3ccccc32)c1	5.5%
COc1ccc(C(c2nnnn2C2CCCC2)N2CCN(C3CCCC3)CC2)cc1OC (stereo not given)	-1.8%
Cc1cc(C)cc(C(=O)N2CC(=O)Nc3ccccc32)c1	63.6% (active)
O=C(NCC(c1cccs1)N1CCOCC1)c1ccc(Cl)s1 (stereo not given)	62.9% (active)
COc1ccc(CCNS(=O)(=O)c2ccc3c(c2)oc(=O)n3C)cc1OC	3.2%
